Source: the supplement of paper PMC4166925
± gives the standard deviation of the averaged measurements. Over roughly 33,000 sequences, “E-score (dimensionless, -0.5 to 0.5)” has its median near -0.046; the highest 2% begin near 0.36. The list comes from a sample in which the highest values are over-represented; it also holds similar and randomly drawn sequences.

What follows are sequences tested on T1, SpTbr T-box DNA-binding domain (GST fusion) (assay: PBM E-score of 8-mer (E-score (dimensionless, -0.5 to 0.5)); Tbr is Tbrain of the sea star Patiria miniata (Pm) or the sea urchin Strongylocentrotus purpuratus (Sp); higher = stronger binding preference). Details: the construct has about 5 more residues each side.
T1 sequence: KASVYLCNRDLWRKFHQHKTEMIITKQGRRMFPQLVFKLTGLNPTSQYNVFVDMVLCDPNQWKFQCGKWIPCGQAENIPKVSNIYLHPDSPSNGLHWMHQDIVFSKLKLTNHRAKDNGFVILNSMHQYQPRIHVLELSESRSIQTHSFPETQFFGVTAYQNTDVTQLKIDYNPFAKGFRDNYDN
Procedure, shortened: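 GST-fused Tbr T-box DNA-binding domains (the whole T-box plus about five flanking residues) were expressed in BL21 E. coli at 20 °C and purified by glutathione affinity chromatography. Universal Agilent oligonucleotide arrays were made double-stranded by primer extension, incubated with 200 nM protein in PBS (pH 7.5), then scanned and quantified. Every ungapped 8-mer was scored from probe intensities. The Universal PBM Analysis Suite gave each word an enrichment E-score, averaged over duplicate arrays.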

Row | Sequence | PBM E-score of 8-mer
1 | GACCTACA | -0.0944 ± 0.046
2 | ACACACAT | 0.328 ± 0.0053
3 | TCACACCA | 0.4853 ± 0.0026
4 | CTCGTTAC | -0.116 ± 0.031
5 | CATGAAAC | -0.146 ± 0.031
6 | CCTCACAC | 0.4723 ± 0.0005
7 | ACTTCTAC | 0.037 ± 0.013
8 | TGGTGTAA | 0.292 ± 0.059
9 | CGATGGAG | -0.131 ± 0.032
10 | GCGAACGC | 0.3749 ± 0.0018
11 | CACACCAA | 0.38 ± 0.017
12 | AAGTGTAC | 0.00907 ± 0.056
13 | AGCGAACA | 0.078 ± 0.037
14 | CACCTGAC | 0.374 ± 0.0049
15 | AGCTAACA | 0.233 ± 0.022
16 | GGCGTCAC | 0.373 ± 0.024
17 | AAACCACT | -0.258 ± 0.016
18 | GCACCTGC | 0.388 ± 0.024
19 | AGGAGGTG | 0.391 ± 0.03
20 | ACTGTTAC | 0.168 ± 0.0045
21 | TATTCTCA | 0.264 ± 0.061
22 | CGCAGAGA | -0.217 ± 0.082
23 | GAGTCGAC | 0.107 ± 0.061
24 | CGTGCCAA | 0.306 ± 0.03
25 | CGAGTTAA | 0.193 ± 0.008

Row | Sequence | PBM E-score of 8-mer
26 | ATCACTTC | 0.226 ± 0.033
27 | CGTGATAA | 0.27 ± 0.036
28 | ACGCCACT | 0.285 ± 0.013
29 | CACCTGCA | 0.346 ± 0.0038
30 | CTACGCGA | 0.0131 ± 0.01
31 | ACCACACC | 0.369 ± 0.029
32 | TACAGCGA | -0.193 ± 0.038
33 | AAAGAGAG | -0.0256 ± 0.025
34 | ACTCTTTC | 0.0551 ± 0.015
35 | CATCGCGA | 0.197 ± 0.0055
36 | ACCAGACT | -0.1941 ± 0.0019
37 | ACGCGCCG | 0.227 ± 0.11
38 | AAGTGCCA | 0.4045 ± 0.0038
39 | CACGCCCC | 0.24 ± 0.013
40 | GCGCTGTA | 0.206 ± 0.014
41 | GTGTGCGA | 0.361 ± 0.0042
42 | CCGATAAA | -0.0119 ± 0.097
43 | AGTGGGGG | -0.0909 ± 0.05
44 | ATGTCGCA | 0.231 ± 0.039
45 | AGTGTGAC | 0.445 ± 0.011
46 | AAGTGTGC | 0.3891 ± 0.00091
47 | GCAACACC | 0.439 ± 0.0069
48 | ACACACCA | 0.287 ± 0.013
49 | GAATCAGA | -0.0679 ± 0.055
50 | ACGACACT | 0.257 ± 0.0054

Row | Sequence | PBM E-score of 8-mer
51 | CTTAGCAA | 0.0388 ± 0.079
52 | ATCACCTA | 0.321 ± 0.065
53 | AAGTGAAA | 0.209 ± 0.069
54 | CGCACCGA | 0.0672 ± 0.045
55 | CTCAAAAG | -0.147 ± 0.012
56 | AACGCCTC | 0.35 ± 0.0088
57 | GTGATAAA | 0.305 ± 0.051
58 | TACACCCA | 0.105 ± 0.011
59 | CCTCGTAC | -0.22 ± 0.0077
60 | CTGGCCCC | -0.113 ± 0.035
61 | CAAAAAAA | -0.1537 ± 0.00074
62 | CTGCGAAG | 0.2479 ± 0.0022
63 | CACACCGA | 0.291 ± 0.036
64 | CGTGCTAC | 0.128 ± 0.0037
65 | AGGTGCTG | 0.4215 ± 0.0039
66 | CCAGTTGA | 0.0132 ± 0.086
67 | TGTTAACA | 0.421 ± 0.029
68 | GTGTGTGA | 0.4221 ± 0.003
69 | ACTCACGG | 0.061 ± 0.057
70 | AACTAGGC | -0.0665 ± 0.022
71 | TAACCTGA | -0.0659 ± 0.025
72 | CGAACAGA | 0.0582 ± 0.028
73 | ATATTAAT | -0.209 ± 0.078
74 | GGAGGTGA | 0.374 ± 0.035
75 | CGAGGGCC | -0.127 ± 0.057

Row | Sequence | PBM E-score of 8-mer
76 | CACGCAGA | 0.0713 ± 0.028
77 | CTGACACA | 0.356 ± 0.022
78 | AACTGTGC | -0.0399 ± 0.045
79 | CGTTAACC | 0.113 ± 0.07
80 | CGCCCGTC | 0.0569 ± 0.029
81 | AGGTGCTA | 0.4822 ± 0.0033
82 | ATAGAGTC | -0.206 ± 0.0048
83 | AGGTGACT | 0.276 ± 0.001
84 | GCGGTGTA | -0.122 ± 0.012
85 | CGCATGGC | -0.0354 ± 0.028
86 | AGCAGGTC | -0.0223 ± 0.011
87 | AACCATGG | -0.0415 ± 0.0021
88 | GCAGTGGA | -0.261 ± 0.065
89 | AGGTGTTC | 0.3819 ± 0.00093
90 | ACACCTCA | 0.4607 ± 0.0039
91 | CTCCGGCA | 0.0686 ± 0.041
92 | ACACGTGG | 0.299 ± 0.02
93 | GCTCTCAC | 0.312 ± 0.028
94 | CCGGTTCC | -0.27 ± 0.0077
95 | ACACTTCA | 0.412 ± 0.0084
96 | AACGTTTC | -0.191 ± 0.019
97 | GGCCACTA | -0.0216 ± 0.031
98 | CTAAACCA | -0.0751 ± 0.046
99 | CTTTTCGA | -0.087 ± 0.018
100 | GTGACACA | 0.403 ± 0.0044

Row | Sequence | PBM E-score of 8-mer
101 | ATCACCAC | 0.113 ± 0.004
102 | GCGCGTCA | 0.265 ± 0.028
103 | CTCGGGTC | -0.0239 ± 0.0073
104 | AACACACC | 0.326 ± 0.0067
105 | CTTACTCC | -0.125 ± 0.049
106 | GGGTGCGA | 0.4746 ± 0.00052
107 | AAGCGCGG | 0.136 ± 0.063
108 | CACCCCCC | 0.184 ± 0.003
109 | GAGCTTCC | -0.129 ± 0.05
110 | GCTTGTGA | 0.202 ± 0.074
111 | ACACCATA | 0.231 ± 0.071
112 | AGCGCCTC | 0.268 ± 0.0083
113 | TTGTCAAA | 0.0897 ± 0.09
114 | ATGCGAAC | 0.154 ± 0.017
115 | CCCTGTAA | 0.137 ± 0.0029
116 | AAGAATTC | -0.22 ± 0.027
117 | TTGTTAAA | 0.184 ± 0.12
118 | GGGGTGAC | 0.293 ± 0.043
119 | CACCTAGA | 0.294 ± 0.073
120 | CGCTGTAC | -0.164 ± 0.046
121 | AACCTGGC | 0.0794 ± 0.017
122 | CGCACATC | 0.338 ± 0.022
123 | AAACAGAT | -0.136 ± 0.01
124 | GAAAGTGA | 0.293 ± 0.039
125 | AGTGAGAC | 0.169 ± 0.04

Row | Sequence | PBM E-score of 8-mer
126 | CGTCACAG | 0.232 ± 0.0032
127 | CAACTCTG | 0.225 ± 0.013
128 | GTCGCACA | 0.3754 ± 0.0036
129 | ATACTAGA | -0.222 ± 0.11
130 | AACTGCTC | 0.00139 ± 0.031
131 | AAGCTTAC | -0.128 ± 0.056
132 | CGTCCTGC | -0.234 ± 0.0096
133 | AACCCGTT | -0.0209 ± 0.077
134 | CGGTGTTC | -0.0703 ± 0.07
135 | AACACGAT | 0.291 ± 0.022
136 | AAACCTAG | 0.0536 ± 0.035
137 | AGTTCACG | 0.338 ± 0.049
138 | GTCTTGGA | -0.322 ± 0.015
139 | CCACCTTC | 0.2634 ± 0.0018
140 | ACGTGCCG | 0.199 ± 0.058
141 | ACGCGAGA | 0.219 ± 0.016
142 | TAACCGAA | -0.212 ± 0.034
143 | ACCCTCGG | -0.124 ± 0.045
144 | AGCACTTC | 0.3006 ± 0.0019
145 | GAAGTCGA | 0.107 ± 0.051
146 | ATACCTCC | -0.0183 ± 0.066
147 | CGGAGATA | 0.0372 ± 0.0019
148 | GAATTGAA | -0.177 ± 0.099
149 | ACTGACTC | 0.0022 ± 0.0015
150 | AACGTTAT | 0.0135 ± 0.06

Row | Sequence | PBM E-score of 8-mer
151 | CCCAACGG | -0.055 ± 0.1
152 | CGTAACAC | 0.3104 ± 0.0022
153 | TCGCCAGA | 0.0255 ± 0.017
154 | AACTTGCG | 0.198 ± 0.0091
155 | ATTAGCAG | 0.0716 ± 0.046
156 | AAGTGCGG | 0.273 ± 0.027
157 | CGTGTCAG | 0.25651 ± 0.00017
158 | AGGTGGTA | 0.405 ± 0.011
159 | AGGGACTA | -0.1367 ± 0.00023
160 | AAGGCGTC | 0.372 ± 0.035
161 | ACTCTTAT | -0.0294 ± 0.038
162 | ATTAAGAC | -0.0771 ± 0.015
163 | CTAGGTGC | 0.3603 ± 0.003
164 | GCTGCGAC | 0.137 ± 0.059
165 | AGTGTCGA | 0.405 ± 0.0049
166 | CCTGCGAA | 0.367 ± 0.0099
167 | ACGTCGAC | 0.0807 ± 0.016
168 | AAGTGACT | 0.0603 ± 0.012
169 | AGTTGTTG | 0.245 ± 0.024
170 | AGTGCTAA | 0.412 ± 0.015
171 | GCGACACC | 0.432 ± 0.021
172 | TAATATTA | -0.13 ± 0.033
